Most compounds without a hit are left out; they make up all but 18% or so of the library.
LDHA block – blocks human lactate dehydrogenase A | activity change, % (values are at about 110 or 230 µM) | AID 1347041 | P00338 | 480,000 tested, 0.15% active | purified LDHA, NADH/diaphorase-resazurin fluorescence; hits give low values; in the data active = activity change below about -30%; inconclusive = mostly about -25% to -30%;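 note: plate controls were DMSO wells for no effect and wells without enzyme for full effect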
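Enzyme activity of human lactate dehydrogenase 5 (2 nM; 0.06 mM NADH, 0.2 mM pyruvate, 5 min, RT) is measured via a resazurin/diaphorase fluorescence readout of residual NADH.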
IL1B secr inh – blocks inflammasome-driven IL-1 beta release | 360,000 tested, 4.7% active | THP-1 LPS/ATP IL-1B secretion, AlphaLISA, 16 h; hits give low values | activity change, % at 57.5 µM; in the data active = activity change below about -50%; inconclusive = mostly about -30% to -49%
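THP-1 cells pretreated 1 hr with compounds (up to 57.5 uM final), then stimulated with LPS (250 ng/mL final) plus ATP (1.25 mM final); secreted IL-1B measured by AlphaLISA after 16 hr, decreased signal indicating inhibition.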
RORg inh – inhibitors of mouse ROR gamma transcriptional activity. Drosophila S2 Gal4-RORgamma UAS-luciferase reporter, 20 h. 310,000 tested, 5.4% active. Potency, µM (top dose mostly 53.6 µM), for inactives: at the highest dose activity change, negative = inhibition, most hits filed as inhibitors; note: potency is the fitted concentration of half-maximal effect; nearly all actives have a fitted effect of over 60% in size
Target sequence (P51450 whole entry, looked up, the tested form may be a part): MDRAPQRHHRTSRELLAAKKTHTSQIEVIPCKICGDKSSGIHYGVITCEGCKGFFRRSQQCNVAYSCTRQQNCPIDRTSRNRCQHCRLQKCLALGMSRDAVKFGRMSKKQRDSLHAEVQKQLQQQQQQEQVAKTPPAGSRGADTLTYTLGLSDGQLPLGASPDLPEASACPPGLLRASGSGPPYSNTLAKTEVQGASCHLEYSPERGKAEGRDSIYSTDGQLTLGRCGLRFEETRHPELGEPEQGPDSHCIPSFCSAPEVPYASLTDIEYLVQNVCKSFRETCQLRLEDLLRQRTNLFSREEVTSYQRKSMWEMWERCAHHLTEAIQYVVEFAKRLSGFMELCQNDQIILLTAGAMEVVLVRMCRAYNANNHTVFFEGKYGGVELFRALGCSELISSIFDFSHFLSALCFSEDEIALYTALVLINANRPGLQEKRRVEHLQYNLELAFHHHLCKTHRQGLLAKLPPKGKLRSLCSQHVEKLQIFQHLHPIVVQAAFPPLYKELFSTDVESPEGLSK
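Stable Schneider cell line, Gal4 DNA-binding domain fused to ROR gamma, UAS-luciferase. Cmpd 1 hr RT → CuSO4 700 uM final → 20 hr RT → luciferase reagent 10 min → luminescence.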
VP16 counter – inhibits Gal4-VP16 luciferase reporter, ROR gamma counter-screen | Potency, µM (highest dose often 53.6 µM), for inactives: top-dose activity, negative = inhibition, actives largely listed as inhibitors | 310,000 tested, 3.5% active | Drosophila S2 Gal4-VP16 UAS-luciferase, luminescence, 20 h | AID 2546;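 note: Gal4-VP16 expression switched on by copper sulfate through the metallothionein promoter; potency is the fitted concentration of half-maximal effect; nearly all actives have a fitted effect of over 50% in size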
DT40 TDP1 no CPT – qHTS for Inhibitors of human tyrosyl-DNA phosphodiesterase 1 (TDP1): qHTS in cells in absence of CPT; DT40 Tdp1-/- hTDP1 cells, no CPT, ATP luminescence, 48 h; Potency, µM (highest dose often 46.2 µM), for inactives: top-dose activity change, negative = growth inhibition, most hits filed as inhibitors; 420,000 tested, 15% active; note: potency is the fitted concentration of half-maximal effect; nearly all actives have a fitted effect of over 55% in size
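Chicken DT40 Tdp1-/- cells stably complemented with human TDP1 were seeded at 400 cells/well with DMSO in place of 20 nM camptothecin. After compound pinning, cells grew at least 48 hr at 37 °C; viability read by CellTiter-Glo luminescence.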
TDP1 cell CPT – growth inhibition of DT40 Tdp1-/-;hTDP1 cells with camptothecin (screen for TDP1 inhibitors). chicken DT40 Tdp1-/-;hTDP1 cells + 20 nM CPT, ATP luminescence, 48 h. Potency, µM (highest dose often 46.2 µM), for inactives: at the top dose activity change, negative = growth inhibition, hits mostly inhibitors. 420,000 tested, 12% active; note: potency is the fitted concentration of half-maximal effect; nearly all actives have a fitted effect of over 55% in size
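Cell growth measured by CellTiter-Glo luminescence after a minimum 48 h, 37 C compound exposure with 20 nM CPT in Tdp1-knockout DT40 cells stably expressing hTDP1, seeded 400/well; qHTS titration format.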
Active calls of the source: *; i = inactive; u = inconclusive; x = no result shown. Unless noted, calls come from the whole dose curve; as a rule, active = well fitted curve in the direction sought with a large enough effect; inconclusive = small, poorly fitted or top-dose-only effect, or another doubt; inactive = no such curve, though single readings can be large; an effect the other way counts as inactive or inconclusive. Unless noted, % is set by controls: 0 for no effect and ±100 for the full control effect.

SMILES | LDHA block | IL1B secr inh | RORg inh | VP16 counter | DT40 TDP1 no CPT | TDP1 cell CPT
Cc1ncc(-c2ccc(C)c(S(=O)(=O)Nc3ccc(OC(F)(F)F)cc3)c2)o1 | 6 | x | x | x | x | x
COC(=O)c1scc(-c2ccc(C)cc2)c1S(=O)(=O)N1CCN(c2cccc(OC)c2)CC1 | -1 | x | x | x | 5.8µM* | 9.2µM*
O=C(CSc1nc(=O)n(Cc2ccccn2)c2c1CCC2)NC1CCCC1 | 6 | x | x | x | x | x
Cc1ccccc1NC(=O)c1nc(S(=O)(=O)Cc2ccccc2F)ncc1Cl | -11 | x | x | x | 5µM* | 1.3µM*
Fc1cccc(Cl)c1/C=N/N=C1c2ccccc2-c2ccccc21 | -18 | x | x | x | x | x
COC(=O)Cc1[nH]nc2c1C(C1C=CCCC1)C(C#N)=C(N)O2 (stereo not given) | -5 | -62* | 8% | -18% | 26µM* | u
COc1ccc(CNC(=O)C(CC(C)C)NS(=O)(=O)c2ccc3c(c2)CCN3C(C)=O)cc1 (stereo not given) | -3 | x | x | x | -9% | -19%
CNC(=O)CN(C)C(=O)c1ccc(N2CCNCC2)c(NS(=O)(=O)c2ccc(C)c(C)c2)c1 | 17 | x | x | x | x | x
Fc1cccc(CCN2C(=S)NC[C@@H]2CC2CCCCC2)c1 | -6 | u | 2µM* | 6.3µM* | u | u
O=C(CN1CCc2ccccc2C1)Nc1ccc(OC(F)(F)F)cc1 | 3 | -65* | 22% | -4% | -22% | 12%
Fc1cccc(CCN2C(=S)NC[C@@H]2Cc2ccccc2)c1 | -2 | 0 | 2.2µM* | 7.1µM* | u | 21µM*
CC(=O)c1cccc(-c2ccnc3c2CC(C(=O)NCc2ccc(F)c(F)c2)O3)c1 (stereo not given) | -15 | 61 | x | x | 4.1µM* | 4.1µM*
O=C(Nc1cccc(NC(=O)c2ccc(Cl)cc2)n1)c1ccc(Cl)cc1 | -4 | i | 8% | -10% | -29% | 2%
Cn1ccnc1C(NC(=O)c1nn(C)c(=O)c2ccccc12)c1ccc(F)cc1 (stereo not given) | 3 | x | x | x | x | x
O=C(NNC1=NCCC1)c1cccc(S(=O)(=O)N2CCCC2)c1 | -1 | 30 | 8.9µM* | u | -5% | -5%
Oc1ccccc1/C=N/n1c(COc2ccccc2)n[nH]c1=S | -4 | 24 | 11µM* | -29% | -22% | -3%
CC(=O)Nc1ccc(NC(=O)c2nc(SCc3ccccc3C)ncc2Cl)cc1 | -4 | x | x | x | -9% | -29%
CCCN(CCC)S(=O)(=O)c1c(C(=O)OCC)c(C)n(C)c1C | 0 | x | x | x | x | x
Cc1ccc(-c2noc(CCC(=O)NCC3CCCO3)n2)cc1 (stereo not given) | -4 | 0 | -3% | -6% | -9% | -10%
FC(F)(F)c1nc2ccccc2nc1N/N=C\c1ccccc1 | 3 | 11 | 3.5µM* | 13µM* | 18µM* | 21µM*
N#Cc1ccccc1S(=O)(=O)N1CCN(C(=O)NC2CCCC2)CC1 | 1 | x | x | x | x | x
O=C(Nc1ccncc1)c1cc(C2CCCCN2C(=O)CCc2ccccc2)on1 (stereo not given) | -4 | 1 | x | x | u | u
CCc1ncc(C(O)c2ccc(Cl)cc2)n1Cc1ccccc1 (stereo not given) | -13 | 17 | x | x | 12µM* | 18µM*
O=C(NC1C/C=C\C(c2ccccc2)N(c2ccccc2)C(=O)C1)OCC1c2ccccc2-c2ccccc21 (stereo not given) | 4 | u | x | x | 0.16µM* | -82%
COc1cc(OC)cc(C(=O)N(CC#N)C2CC2)c1 | 8 | x | x | x | x | x
SMILES | LDHA block | IL1B secr inh | RORg inh | VP16 counter | DT40 TDP1 no CPT | TDP1 cell CPT
CS(=O)(=O)N1CCN(c2ccc(NC(=O)c3ccc(-c4ccc(Cl)cc4)o3)cc2)CC1 | -8 | 16 | -36% | -25% | u | u
O=C(Cn1nc(N2CCN(c3ccccc3)CC2)ccc1=O)NC1CCCCCCC1 | -2 | x | x | x | x | x
Cc1ncc(CN2CCCC(C(=O)Nc3ccc(-c4cccc(F)c4)cc3)C2)s1 (stereo not given) | 2 | u | 22% | -3% | u | u
O=C(Nc1ccc(-c2cccc(F)c2)cc1)C1CCCN(Cc2ccccn2)C1 (stereo not given) | 2 | u | 13µM* | 11µM* | 23µM* | 21µM*
COc1ccc(C(=O)OC(C)C(=O)Nc2cc(C(F)(F)F)ccc2Cl)c(OC)c1OC (stereo not given) | 1 | 4 | 4% | u | 16µM* | 5.8µM*
O=C(Nc1ccccc1N1CCCCCC1)C1CCN(S(=O)(=O)c2cc(F)ccc2F)CC1 | -5 | x | x | x | x | x
COc1ccccc1CNc1nc(NCc2ccc3occc3c2)c2sccc2n1 | -4 | -100* | x | x | 21µM* | 21µM*
CC1CCN(c2[nH]c(=S)c(C#N)c3c2CCCC3)CC1 | 5 | 7 | 7.1µM* | u | u | u
CC(=O)c1c(C)oc2ccc(N(C(=O)Oc3ccccc3)S(=O)(=O)c3ccc(Cl)cc3)cc12 | 0 | x | x | x | -10% | -2%
COc1ccc(CC(=O)Nc2cccc(C(C)=O)c2)cc1S(=O)(=O)N1CCOCC1 | 0 | 10 | x | x | 4% | -2%
CCn1ccnc1CN(C)Cc1nc(-c2cccc(Cl)c2)no1 | -3 | 34 | 18µM* | -9% | -24% | 12%
Cc1ccc(-n2c(=O)c3ccc(C(=O)NCc4ccco4)cc3n(Cc3ccccc3C#N)c2=O)cc1 | -3 | 14 | u | -15% | u | u
COc1ccc(CCNCc2ccc(-c3ccccc3)cc2)cc1OC | -7 | -90* | x | x | 23µM* | u
CC(C)c1ccc(-n2c(-c3ccccc3)c[n+]3c2CCc2ccccc2-3)cc1 | -6 | -114* | 4.5µM* | 3.5µM* | 0.033µM* | 0.0073µM*
CC(=O)Nc1cccc(NC(=O)CSc2ncc(-c3ccc(Cl)cc3)n2Cc2ccco2)c1 | -1 | -22 | u | u | 21µM* | 21µM*
CCCc1[nH]nc2c1C(c1ccc(OC)c(OC)c1)C(C#N)=C(N)O2 (stereo not given) | 14 | x | x | x | x | x
CC(Sc1ccc2c(c1)OCCCO2)C(=O)Nc1ccc2ccccc2c1 (stereo not given) | 17 | x | x | x | x | x
Cc1ccc(Nc2nc(N3CCOCC3)nc(N3CCOCC3)n2)cc1 | 0 | x | 45% | -4% | 18µM* | 18µM*
CCCn1c(N)c(C(=O)CSc2n[nH]c(-c3ccccc3F)n2)c(=O)n(C)c1=O | -6 | 43 | x | x | 23µM* | 21µM*
CC(C)(C)OC(=O)NCCCCCNC(=O)c1ncn(Cc2ccccc2)c1C(=O)NCCCCCNC(=O)OC(C)(C)C | 4 | -13 | x | x | 16µM* | u
COc1ccc(C2CC(C(F)(F)F)n3nc(C(=O)NCc4cn(C)nc4C)c(Cl)c3N2)cc1 (stereo not given) | -2 | -20 | 34% | -11% | 10µM* | 13µM*

Bioassay records as filed in PubChem.
